# Test results: PubChem BioAssay
# Activity calls are given as the source filed them.
# Legend:
# [1] = system: Plasmodium falciparum Sir2 (PF13_0152, Sir2A); assay: Plasmodium falciparum Sir2A binding compounds – biochemical, small-molecule microarray, 635 nm fluorescence, primary screen (AID 1098); settings: fluorescence 635 nm, higher = more signal;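 note: score merges spot fluorescence intensity with its signal-to-noise ratio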
# [2] = probe aDKK1 binding to arrayed compounds – biochemical, biotinylated probe, 635/667 nm fluorescence, primary screen (AID 1099); settings: small-molecule microarray, higher = more signal;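 note: score merges 667nm spot fluorescence with signal to noise across triplicate slides; reference of the scale not given here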
# [3] = probe aCHRDL2 binding to arrayed compounds – biochemical, biotinylated probe, 635/667 nm fluorescence, primary screen (AID 1100); settings: small-molecule microarray, higher = more signal
# [4] = change in splice reporter luminescence, either direction, cell-based, HEK293, spliceosome inhibition project, primary screen (AID 1101); settings: HEK293 splicing luciferase reporter, 24 h, higher = more signal, called active from +8 up or from −8 down;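 note: HEK293 cells carrying a splicing-competent luciferase reporter gene; test concentration not given here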
# [5] = target: Fibroblast growth factor 10 (Homo sapiens) (UniProt O15520); assay: compounds binding fibroblast growth factor 10 – biochemical, small-molecule microarray, 635 nm fluorescence, primary screen (AID 1102); settings: FGF10 binding, fluorescence 635 nm, higher = more signal
# Fibroblast growth factor 10 (Homo sapiens), sequence (O15520 whole entry, looked up): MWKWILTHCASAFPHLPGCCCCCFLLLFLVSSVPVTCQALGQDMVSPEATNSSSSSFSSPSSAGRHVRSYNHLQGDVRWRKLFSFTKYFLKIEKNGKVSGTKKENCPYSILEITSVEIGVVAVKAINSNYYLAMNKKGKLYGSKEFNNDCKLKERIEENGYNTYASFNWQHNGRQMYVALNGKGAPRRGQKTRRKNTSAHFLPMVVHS
# [6] = system: glycogen synthase kinase-3 (GSK3A per assay name; protocol says GSK3B); assay: compounds binding glycogen synthase kinase-3 – biochemical, small-molecule microarray, 635 nm fluorescence, GSK3A, primary screen (AID 1103); settings: fluorescence 635 nm, higher = more signal; note: the record names both GSK3A and GSK3B
# [7] = target: Epidermal growth factor receptor (Homo sapiens) (UniProt P00533); assay: compounds binding epidermal growth factor receptor – biochemical, small-molecule microarray, 635 nm fluorescence, primary screen (AID 1104); settings: EGFR binding, higher = more signal;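 note: score merges 667 nm emission intensity with spot signal to noise over triplicate slides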
# Epidermal growth factor receptor (Homo sapiens), sequence (P00533 whole entry, looked up): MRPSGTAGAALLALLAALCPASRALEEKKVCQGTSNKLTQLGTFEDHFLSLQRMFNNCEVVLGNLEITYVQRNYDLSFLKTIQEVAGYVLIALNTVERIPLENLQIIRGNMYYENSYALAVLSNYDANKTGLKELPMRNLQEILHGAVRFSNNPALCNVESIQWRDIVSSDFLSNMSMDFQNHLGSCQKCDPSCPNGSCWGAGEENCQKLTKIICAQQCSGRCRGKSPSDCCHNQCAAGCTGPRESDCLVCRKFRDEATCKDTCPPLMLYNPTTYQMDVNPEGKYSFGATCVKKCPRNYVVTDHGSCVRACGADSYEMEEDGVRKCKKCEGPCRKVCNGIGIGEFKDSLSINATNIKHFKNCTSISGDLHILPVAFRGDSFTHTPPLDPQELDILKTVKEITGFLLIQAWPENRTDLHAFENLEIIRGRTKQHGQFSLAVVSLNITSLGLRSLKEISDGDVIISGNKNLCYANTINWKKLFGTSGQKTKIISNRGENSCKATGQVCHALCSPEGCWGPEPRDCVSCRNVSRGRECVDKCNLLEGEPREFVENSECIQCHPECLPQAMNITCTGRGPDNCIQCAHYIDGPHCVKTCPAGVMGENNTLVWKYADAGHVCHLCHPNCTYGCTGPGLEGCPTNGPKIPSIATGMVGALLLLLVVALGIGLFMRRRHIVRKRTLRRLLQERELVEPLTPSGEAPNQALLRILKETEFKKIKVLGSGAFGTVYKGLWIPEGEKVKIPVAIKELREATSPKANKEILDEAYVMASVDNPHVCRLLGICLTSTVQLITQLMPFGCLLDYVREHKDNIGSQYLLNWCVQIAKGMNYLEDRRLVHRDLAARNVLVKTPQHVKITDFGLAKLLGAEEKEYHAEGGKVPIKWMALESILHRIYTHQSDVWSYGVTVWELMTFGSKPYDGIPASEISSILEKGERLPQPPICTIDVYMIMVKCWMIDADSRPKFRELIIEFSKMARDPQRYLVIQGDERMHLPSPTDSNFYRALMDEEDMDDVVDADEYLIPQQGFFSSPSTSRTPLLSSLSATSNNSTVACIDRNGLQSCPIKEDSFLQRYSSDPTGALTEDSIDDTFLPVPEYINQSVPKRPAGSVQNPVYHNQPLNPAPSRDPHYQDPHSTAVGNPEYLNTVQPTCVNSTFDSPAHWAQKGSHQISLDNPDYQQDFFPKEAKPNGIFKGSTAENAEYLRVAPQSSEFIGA
# [8] = target: Follistatin-related protein 3 (Homo sapiens) (UniProt O95633); assay: compounds binding follistatin-related protein 3 – biochemical, small-molecule microarray, 635 nm fluorescence, primary screen (AID 1105); settings: FSTL3 binding, higher = more signal;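 note: score merges emission near 667 nm and signal to noise per printed spot across three slides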
# Follistatin-related protein 3 (Homo sapiens), sequence (O95633 whole entry, looked up): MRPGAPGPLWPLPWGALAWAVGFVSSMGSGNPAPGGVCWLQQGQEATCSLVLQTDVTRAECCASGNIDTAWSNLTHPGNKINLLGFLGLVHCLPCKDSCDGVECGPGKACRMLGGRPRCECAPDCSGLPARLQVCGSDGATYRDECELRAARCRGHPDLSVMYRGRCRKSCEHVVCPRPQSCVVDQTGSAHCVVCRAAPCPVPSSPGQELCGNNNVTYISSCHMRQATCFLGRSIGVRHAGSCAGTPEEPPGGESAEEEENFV
# [9] = target: Dickkopf-related protein 1 (Homo sapiens) (UniProt O94907); assay: small molecules binding DKK1 protein – biochemical, small-molecule microarray, 635 nm fluorescence scan, primary screen (AID 1106); settings: higher = more signal;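 note: score merges emission near 667 nm with signal to noise over three replicate slides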
# Dickkopf-related protein 1 (Homo sapiens), sequence (O94907 whole entry, looked up): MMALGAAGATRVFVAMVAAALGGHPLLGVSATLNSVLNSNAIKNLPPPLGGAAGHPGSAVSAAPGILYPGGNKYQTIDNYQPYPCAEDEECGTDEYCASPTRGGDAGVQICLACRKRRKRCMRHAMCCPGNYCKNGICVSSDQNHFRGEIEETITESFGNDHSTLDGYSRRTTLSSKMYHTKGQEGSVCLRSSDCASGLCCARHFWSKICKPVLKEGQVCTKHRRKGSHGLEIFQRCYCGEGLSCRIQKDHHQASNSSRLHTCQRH
# [10] = system: Inhibin beta A chain (activin A); assay: small molecules binding activin A – biochemical, small-molecule microarray, 635 nm fluorescence scan, primary screen (AID 1107); settings: INHBA, higher = more signal;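 note: mouse activin A protein probed at 4.33 µg/mL on printed slides; score merges bound-protein fluorescence near 667 nm with spot signal-to-noise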
Structure (SMILES),composite z-score [1],composite z-score [2],composite z-score [3],z-score [4],composite z-score [5],composite z-score [6],composite z-score [7],composite z-score [8],composite z-score [9],composite z-score [10]
CCCCN1CC=CC23O[C@@H]4C=CCOC(=O)[C@@H]4[C@H]2C(=O)N(CCCCCO)[C@@H]3C1=O (stereo not given in full),1.15,-0.159,0.641,-0.248 (inactive),-0.828,-0.656,-0.945,-1.39,-1.03,-0.0355
COC(=O)[C@@]1(Cc2ccc(F)cc2)[C@H]2c3cc(C(=O)N(C)C)n(CC4CC4)c3C[C@H]2CN1C(=O)c1ccccc1,-0.0199,2.38,1.41,-1.59 (inactive),1.4,1.31,0.463,1.18,-0.637,0.14
C[C@]1(C(=O)NC2CC2)c2ccccc2C(=O)N(Cc2cc(C(F)(F)F)cc(C(F)(F)F)c2)[C@H]1c1ccc(CO)cc1,1.56,0.757,0.298,-0.402 (inactive),0.711,0.948,0.279,0.865,0.585,0.592
O=C1OCCC=C[C@H]2OC34C=CCN(CCN5CCOCC5)C(=O)[C@H]3N(CCCCCCO)C(=O)[C@@H]4C12 (stereo not given in full),0.813,-0.5,-0.35,0.418 (inactive),-0.306,-0.225,-0.71,-0.351,-0.292,0.191
CCCCc1cn(C[C@H](Cc2ccccc2)NC(=O)N[C@H](CO)CCc2oc(C(C)=O)c(C(=O)OC)c2C(=O)OC)nn1,0.595,-0.164,-0.22,-0.949 (inactive),1.04,1.02,0.717,1.4,0.485,-0.0075
Cc1ccc(S[C@]2(C(=O)NC(C)C)CC(=O)N(Cc3ccccc3Cl)[C@@H]2c2ccc(CO)cc2I)cc1,1,0.0056,1.07,0.0132 (inactive),-1.05,-0.26,-1.51,-0.674,-1.39,0.762
O=C1OCC=C[C@H]2OC34C=CCN(c5ccc6ccccc6c5)C(=O)[C@H]3N(CCCCCCO)C(=O)[C@@H]4[C@@H]12 (stereo not given in full),1.66,-0.117,0.817,-0.076 (inactive),-0.821,-1.12,-1.79,-1.69,-0.854,0.0633
Cc1ccc(S[C@]2(C(=O)NCC(C)C)CC(=O)N(Cc3cc(C(F)(F)F)cc(C(F)(F)F)c3)[C@@H]2c2ccc(CO)cc2I)cc1,-0.313,0.75,1.39,-0.0957 (inactive),-0.755,-1.16,-1.78,-0.615,-2.14,0.923
O=C1c2ccccc2[C@@]2(Cc3ccccc3N(CC(F)(F)F)C2=O)[C@H](c2ccc(CO)cc2)N1Cc1ccccc1Cl,0.0888,-0.237,-0.524,-0.311 (inactive),0.466,0.612,0.509,0.725,0.558,0.531
C=CCNC(=O)[C@@H]1[C@H]2C(=O)O[C@H](c3ccccc3)[C@H](c3ccccc3)N2[C@H](c2ccccc2OCCO)[C@@]12C(=O)N(C(=O)OCCOC)c1ccc(C#CCNC(N)=O)cc12,1.43,0.0834,0.447,-0.938 (inactive),0.738,0.581,0.444,0.921,-0.0253,0.38
COc1ccc(C(=O)Nc2ccc(CN3C(=O)[C@@]4(O[C@@H](CC(=O)N5CCC[C@H]5CO)[C@H]([Si](C)(C)c5ccc(OC)cc5)[C@H]4C)c4ccccc43)cc2)cc1,1.4,-0.143,-0.0233,-0.681 (inactive),1.38,1.29,1.02,1.44,1.14,0.715
O=C1[C@H]2C=C(Br)[C@H](C[C@@H]2OCCCCO)[C@@]12CO2,1.02,-0.257,-0.504,-0.238 (inactive),0.177,0.0613,0.224,-0.0883,0.438,0.646
O=C1NC(=O)C2C1C=CC(C(O)c1ccccc1)N2Nc1ccc(Cl)cc1Cl (stereo not given),1.62,0.394,0.914,-1.36 (inactive),1.14,1.27,0.531,1.27,-0.0035,0.705
COc1ccc([Si](C)(C)[C@H]2[C@H](CCn3cc([C@H](O)c4ccccc4)nn3)O[C@@]3(C(=O)N(Cc4cccc(N5CCOC5=O)c4)c4ccccc43)[C@@H]2C)cc1,0.463,0.0739,-0.313,0.36 (inactive),0.339,0.709,0.334,0.769,0.913,0.464
O=C1OCCC/C=C\[C@H]2OC34C=CCN(Cn5nnc6ccccc65)C(=O)[C@H]3N(CCO)C(=O)[C@@H]4C12 (stereo not given in full),1.31,-0.316,0.292,-1.48 (inactive),-0.468,-0.963,-0.898,-1.41,-1.14,-0.171
CC(C)(C)C(=O)N[C@@H](c1ccc(Cl)cc1)[C@]1(C)C[C@H]1C1CCCCC1,0.705,0.701,0.933,-0.455 (inactive),0.521,1.28,-0.19,0.233,0.0399,0.998

Structure (SMILES),composite z-score [1],composite z-score [2],composite z-score [3],z-score [4],composite z-score [5],composite z-score [6],composite z-score [7],composite z-score [8],composite z-score [9],composite z-score [10]
C=CCN1C(=O)[C@]2(O[C@H](CCO)[C@@H]([Si](C)(C)c3ccc(OC)cc3)[C@@H]2C)c2cc(N3CCCCC3=O)ccc21,0.914,0.0375,0.0217,-1.69 (inactive),0.849,0.549,0.286,0.918,0.147,0.247
COc1cc2c(cc1OC)CN(C(=O)[C@H]1[C@@H]3C(=O)O[C@@H](c4ccccc4)[C@@H](c4ccccc4)N3[C@@H](c3ccc(O)cc3)[C@]13C(=O)Nc1ccc(C#CCNC(N)=O)cc13)CC2,1.11,-0.0741,0.0306,-0.996 (inactive),1.11,-0.294,-0.0357,0.903,0.596,0.544
C=CCNC(=O)[C@H]1[C@@H]2C(=O)O[C@@H](c3ccccc3)[C@@H](c3ccccc3)N2[C@@H](c2ccc(OCCO)cc2)[C@]12C(=O)N(C(=O)OCCOC)c1ccccc12,1.57,0.192,0.299,-1.04 (inactive),0.942,1.31,0.461,1.25,0.497,0.247
CCCCC(O)C1C=CC2C(=O)N(c3ccccc3)C(=O)C2N1Nc1ccccc1F (stereo not given),1.24,1.4,1.17,0.826 (inactive),0.857,0.827,-0.374,0.443,-0.683,0.834
CN(C)CCCNC(=O)[C@@]1(c2ccc([N+](=O)[O-])cc2)CC(=O)N(C2CCCCC2)[C@@H]1c1ccc(CO)cc1,0.762,0.0157,0.759,0.315 (inactive),-0.105,-0.148,-0.364,0.156,-0.236,1.27
O=C1OCC=C[C@H]2OC34C=CCN(CCN5CCOCC5)C(=O)[C@H]3N(CCCO)C(=O)[C@@H]4[C@@H]12 (stereo not given in full),0.112,-0.218,-0.0654,-1.52 (inactive),-0.116,0.394,-0.0604,0.292,0.163,0.715
C=C(COC)/C(=C/C[C@H](OC(=O)c1ccncc1)c1ccc(OCCO)cc1)c1cnc2ccccc2c1,1.24,0.159,-0.106,-1.02 (inactive),1.36,1.07,1.26,1.55,1.01,1.61
CCOC(=O)C[C@H]1[C@H](OC(=O)c2ccc(C(=O)c3ccccc3)cc2)[C@@H](NC(=O)c2ccc(-c3ccccc3)cc2)c2cc(OCCCO)ccc2N1C(=O)c1ccccc1,0.82,-0.222,-0.387,0.475 (inactive),0.994,0.477,0.515,0.723,0.321,-0.144
COCCCNC(=O)[C@@]1(Cc2ccccc2)N=C(c2ccc(OCCCO)cc2)O[C@H]1c1ccccc1,1.19,1.22,1.28,0.272 (inactive),0.849,1.02,-0.804,-0.569,-0.728,1.01
CC(=O)NCCCC[C@@H]1NC(=O)[C@@H]2C[C@H](C(=O)NCCCCN(C)C)[C@H](c3cccc(OCCO)c3)N2C1=O,1.4,-0.0978,0.529,0.805 (inactive),0.556,0.117,-0.12,0.227,0.0332,-0.609
CN1C2C=C(CCCO)C(C3C(=O)N(C(N)=O)C(=O)C32)C1c1ccc(CN2CCCC2)cc1 (stereo not given),-0.323,-0.284,-0.257,-0.0848 (inactive),-0.367,-0.563,-0.376,-0.658,-0.544,-0.751
CCOC(=O)C[C@H]1[C@H](OC(=O)Cc2ccc3c(c2)OCO3)[C@@H](NC(=O)c2ccc3ccccc3c2)c2cc(OCCCO)ccc2N1C(=O)c1ccccc1,0.622,-0.0805,-0.205,-0.547 (inactive),0.47,0.213,0.188,0.433,0.295,0.405
CCCCN1CC=CC23O[C@@H]4/C=C\CCC(C)OC(=O)C4[C@H]2C(=O)N(CCCCCO)[C@@H]3C1=O (stereo not given in full),0.0665,-0.267,0.421,-0.259 (inactive),-1.28,-0.577,-0.762,-0.668,-1.41,-0.323
COC(=O)c1c(CC[C@@H](CO)NC(=O)N[C@@H](C)Cn2cc(C3(O)CCCCC3)nn2)oc(C(C)=O)c1C(=O)OC,1.35,-0.0465,-0.481,-2.26 (inactive),1.2,1.25,0.763,1.27,0.892,-0.216
COc1ccc([Si](C)(C)[C@H]2[C@H](CC(=O)N3CCC[C@H]3CO)O[C@@]3(C(=O)N(Cc4cccc(N5C(=O)c6cccc7cccc5c67)c4)c4ccccc43)[C@@H]2C)cc1,1.45,-0.109,-0.098,0.685 (inactive),1.29,0.483,0.761,1.25,0.892,0.459
CCCC[C@@H]1C[C@H]1[C@@H](NC(=O)c1ccco1)c1ccc(Cl)cc1,0.428,0.807,1.03,-0.659 (inactive),0.438,1.15,-0.0272,0.0636,0.461,0.89
